Source: PubChem BioAssay AID2279 (Southern Research Specialized Biocontainment Screening …, 2010)
Results with a measured potency or affinity are listed apart.

Test: HIV-1 Env-mediated cell fusion inhibitors, dose response, CCR5-tropic Env (AID 2279)
Conditions: CCR5-tropic HIV-1 Env, reporter read-out; series mostly up to 50 µM; inhibition: at the top concentration; call rule not given here

inhibition, inactive:
Nc1c(S(=O)(=O)O)cc(NC(=O)c2ccccc2)c2c1C(=O)c1ccccc1C2=O -0.14%, CCOC(=O)c1sc(N2C(=O)C(O)=C(C(=O)c3ccco3)C2c2ccc([N+](=O)[O-])cc2)nc1C (centres undefined) 35.6%, COc1ccc(C(=O)Nc2ccccc2C(=O)O)cc1NC(=O)C(c1ccccc1)c1ccccc1 32.5%, O=C(O)COc1ccccc1/C=N/Nc1ccc(S(=O)(=O)Nc2ccc(Cl)cc2)cc1[N+](=O)[O-] -4.47%, O=C(NCCc1ccccc1)c1ccc2c(=O)[nH]c3c(C(=O)NCC4CCCO4)sc(=S)n3c2c1 (centres undefined) 39.4%, O=C1NC(=Nc2ccccc2Cl)S/C1=C\c1cccc([N+](=O)[O-])c1O 4.34%, O=C(O)CN1C(=O)/C(=C\c2ccccc2OCc2ccc(Cl)cc2Cl)SC1=S -1.58%, O=C(O)c1cccc(-n2cccc2/C=C2/NC(=O)N(c3ccc(Cl)cc3)C2=O)c1 18.4%, CCc1nnc(NS(=O)(=O)c2ccc(NC(=S)NC(=O)/C=C/c3ccc(F)cc3)cc2)s1 -5%, CCCCCC#CCC#CCC#CCC#CCCCC(=O)O 23.7%, O=C(O)c1[nH]c2ccccc2c1C(c1ccccc1)c1c(C(=O)O)[nH]c2ccccc12 -7.23%, COc1cc(/C=C2/SC(=S)N(CC(=O)O)C2=O)ccc1OCC(=O)Nc1ccc(C)c(C)c1 -12.3%, O=C(O)COc1ccc(Br)cc1C(c1c(C(=O)O)[nH]c2ccccc12)c1c(C(=O)O)[nH]c2ccccc12 6.84%, C=CCOc1ccc(C(c2c(C(=O)O)[nH]c3ccccc23)c2c(C(=O)O)[nH]c3ccccc23)cc1 -3.52%, O=C(CSc1nc2ccccc2c(=O)n1Cc1ccccc1)Nc1ccc(Br)cc1C(=O)O 7.04%, COc1cccc(C2C3=C(N=c4s/c(=C\c5ccc(OCC(=O)O)cc5)c(=O)n42)c2ccccc2CC3)c1 (centres undefined) 29.7%, C=CCOC(=O)C1=C(C)N=c2s/c(=C3\C(=O)N(CC(=O)O)c4ccccc43)c(=O)n2C1c1ccc(OC)cc1 (centres undefined) 6.53%, CS(=O)(=O)C1=NSC2=NC(=O)/C(=C\c3ccc(OC(=O)c4ccco4)c(Br)c3)C(=N)N21 16.8%, CCc1nnc(NS(=O)(=O)c2ccc(NC(=S)NC(=O)/C=C/c3cccs3)cc2)s1 13.6%, CC(C)(C)CC(C)(C)c1ccc(OCC(=O)N/N=C/c2ccc(S(=O)(=O)O)o2)cc1 5.05%, O=C(O)CN1C(=O)/C(=C\c2cc(Br)ccc2OCc2ccccc2Cl)SC1=S 7.33%, O=C(O)CN1C(=O)/C(=C\c2cc(Br)ccc2OCc2ccc(Cl)cc2)SC1=S -20.9%, O=C(CCN1C(=O)/C(=C/c2ccco2)SC1=S)Nc1ccc(C(=O)O)c(O)c1 6.17%, O=C(CCN1C(=O)/C(=C/c2ccccc2Cl)SC1=S)Nc1ccccc1C(=O)O -4.11%, Cc1ccc(/C=C2\SC(=S)N(CCCC(=O)Nc3ccccc3C(=O)O)C2=O)cc1 29.7%, CCOC(=O)C1=C(C)N=c2s/c(=C/c3ccc(OCC(=O)O)cc3)c(=O)n2C1c1ccc(SC)cc1 (centres undefined) 17.9%, O=C(O)/C(CC(=O)c1ccc(Cl)cc1)=N/Nc1ccc([N+](=O)[O-])cc1[N+](=O)[O-] -3.03%, Cc1ccc(C)c(S(=O)(=O)/N=C2\C=C(NS(=O)(=O)c3ccccc3)C(=O)c3ccccc32)c1 32.6%, O=C(COc1cccc2ccccc12)Nc1ccc(Cl)cc1C(=O)O 5.35% [at 25 µM], Cc1ccc(S(=O)(=O)Oc2ccc(/C=C3/C(=N)N4C(=NC3=O)SN=C4S(C)(=O)=O)cc2)cc1 4.93%, CCOc1ccc(NC(=NCc2ccc3c(c2)OCO3)SC2CC(=O)N(c3ccc(C(=O)O)cc3)C2=O)cc1 (centres undefined) 31.2%, CC(C)(C)c1ccc(S(=O)(=O)/N=C2\C=C(NS(=O)(=O)c3ccccc3)C(=O)c3ccccc32)cc1 13.5%, COc1cc(/C=C(\C#N)c2nc3ccc(C)cc3[nH]2)cc([N+](=O)[O-])c1O -16.1%, O=c1[nH]c(=S)[nH]c2c1C(c1ccc(Br)cc1)c1c([nH]c(=S)[nH]c1=O)O2 21%
